From the supplement of paper PMC12669032
Where “and” joins values, the source holds several entries; their conditions need not be identical. Equal entries are not always repeated.

Legend:
Assay in all cases: growth AUC relative to DMSO control (median of replicates) (fraction); higher = more growth (less inhibition), active = hit call of the paper
Conditions in all cases: 20 µM; 24 h;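 active = AUC reduced over 20% with Padj below 0.05 in at least 2 of 3 replicates; inactive = otherwise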
Coprococcus comes = tested on: Coprococcus comes
In short: (§1)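 Gut bacterial monocultures were grown anaerobically at 37 °C in mGAM, starting at OD600 0.05, with 20 µM compound (1% DMSO) in round-bottom 96-well plates under pierced gas-permeable seals. OD600 was read hourly for 24 h. Area under the growth curve (minimum OD set to 0) was normalised to the plate median of DMSO controls, or to row and column medians on the industrial chemical plate. The value is the median of three biological replicates grown on separate days.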

Escherichia coli ED1a = tested on: Escherichia coli ED1a
In short: as §1

Escherichia coli IAI1 = tested on: Escherichia coli IAI1
In short: as §1

Eubacterium rectale = tested on: Eubacterium rectale
In short: as §1

[1] = tested on: Fusobacterium nucleatum subsp. animalis
In short: as §1

Lactobacillus gasseri = tested on: Lactobacillus gasseri
In short: as §1

Lactobacillus paracasei = tested on: Lactobacillus paracasei
In short: as §1

Odoribacter splanchnicus = tested on: Odoribacter splanchnicus
In short: as §1

[2] = tested on: Parabacteroides distasonis
In short: as §1

Parabacteroides merdae = tested on: Parabacteroides merdae
In short: as §1

Roseburia intestinalis = tested on: Roseburia intestinalis
In short: as §1

Streptococcus salivarius = tested on: Streptococcus salivarius
In short: as §1

Measured: growth AUC

CC(=NC#N)N(C)Cc1ccc(Cl)nc1
inactive: Coprococcus comes 1.06 and 0.993 | Escherichia coli ED1a 0.994 and 1 | Escherichia coli IAI1 0.982 and 1.08 | Eubacterium rectale 0.908 and 0.994 | [1] 0.987 and 0.952 | Lactobacillus gasseri 0.985 and 1.03 | Lactobacillus paracasei 1.03 and 0.987 | Odoribacter splanchnicus 1.04 and 1.02 | [2] 1.02 and 1 | Parabacteroides merdae 1.04 and 0.98 | Roseburia intestinalis 0.956 and 1.02 | Streptococcus salivarius 1.05 and 1.06

N#Cc1c[nH]cc1-c1cccc(Cl)c1Cl
inactive: Coprococcus comes 0.948 | Escherichia coli ED1a 1.01 | Escherichia coli IAI1 0.981 | Eubacterium rectale 1.06 | [1] 0.797 | Lactobacillus gasseri 1.06 | Lactobacillus paracasei 1.07 | Odoribacter splanchnicus 0.732 | [2] 0.804 | Parabacteroides merdae 0.941 | Roseburia intestinalis 1.14 | Streptococcus salivarius 0.929

NC(=O)/N=C1/SCCN1Cc1ccc(Cl)nc1
inactive: Coprococcus comes 0.965 | Escherichia coli ED1a 0.999 | Escherichia coli IAI1 0.997 | Eubacterium rectale 1.02 | [1] 0.984 | Lactobacillus gasseri 0.995 | Lactobacillus paracasei 0.975 | Odoribacter splanchnicus 1.03 | [2] 0.992 | Parabacteroides merdae 0.984 | Roseburia intestinalis 0.989 | Streptococcus salivarius 1.04

O=C(OC1CCCCC1)c1ccccc1C(=O)OC1CCCCC1
inactive: Coprococcus comes 0.97 | Escherichia coli ED1a 1 | Escherichia coli IAI1 0.99 | Eubacterium rectale 0.946 | [1] 1.01 | Lactobacillus gasseri 1.08 | Lactobacillus paracasei 1.02 | Odoribacter splanchnicus 0.991 | [2] 0.957 | Parabacteroides merdae 1 | Roseburia intestinalis 0.983 | Streptococcus salivarius 1

Clc1cccc(Cl)c1Cl
inactive: Coprococcus comes 1.01 | Escherichia coli ED1a 0.985 | Escherichia coli IAI1 0.997 | Eubacterium rectale 0.982 | [1] 1 | Lactobacillus gasseri 1.02 | Lactobacillus paracasei 1.03 | Odoribacter splanchnicus 1 | [2] 1 | Parabacteroides merdae 1.01 | Roseburia intestinalis 0.972 | Streptococcus salivarius 1.06

COC(=O)C(C)N(C(=O)Cc1ccccc1)c1c(C)cccc1C (centres undefined)
inactive: Coprococcus comes 0.967 | Escherichia coli ED1a 0.995 | Escherichia coli IAI1 0.972 | Eubacterium rectale 0.916 | [1] 0.917 | Lactobacillus gasseri 0.888 | Lactobacillus paracasei 0.98 | Odoribacter splanchnicus 0.96 | [2] 0.985 | Parabacteroides merdae 0.944 | Roseburia intestinalis 0.975 | Streptococcus salivarius 0.96

Cc1cccc(C)c1N(Cn1cccn1)C(=O)CCl
inactive: Coprococcus comes 0.992 | Escherichia coli ED1a 0.976 | Escherichia coli IAI1 0.952 | Eubacterium rectale 1.09 | [1] 1.1 | Lactobacillus gasseri 0.928 | Lactobacillus paracasei 0.997 | Odoribacter splanchnicus 1.06 | [2] 1.01 | Parabacteroides merdae 0.963 | Roseburia intestinalis 0.935 | Streptococcus salivarius 0.999

COC(=O)c1ccccc1CS(=O)(=O)NC(=O)Nc1nc(OC)cc(OC)n1
inactive: Coprococcus comes 1.02 | Escherichia coli ED1a 0.974 | Escherichia coli IAI1 0.978 | Eubacterium rectale 0.998 | [1] 0.999 | Lactobacillus gasseri 0.996 | Lactobacillus paracasei 1 | Odoribacter splanchnicus 1.02 | [2] 0.998 | Parabacteroides merdae 1 | Roseburia intestinalis 0.964 | Streptococcus salivarius 1.01

COC(=O)[C@@H](C)N(C(=O)Cc1ccccc1)c1c(C)cccc1C
inactive: Coprococcus comes 0.978 | Escherichia coli ED1a 1.02 | Escherichia coli IAI1 1.02 | Eubacterium rectale 0.991 | [1] 0.913 | Lactobacillus gasseri 0.944 | Lactobacillus paracasei 0.979 | Odoribacter splanchnicus 0.925 | [2] 0.948 | Parabacteroides merdae 0.921 | Roseburia intestinalis 1.01 | Streptococcus salivarius 0.958

Cc1ccc(N(SC(F)(Cl)Cl)S(=O)(=O)N(C)C)cc1
inactive: Coprococcus comes 1.02 | Escherichia coli ED1a 0.974 | Escherichia coli IAI1 0.982 | Eubacterium rectale 1.03 | [1] 1 | Lactobacillus gasseri 1.07 | Lactobacillus paracasei 1 | Odoribacter splanchnicus 1.02 | [2] 1.06 | Parabacteroides merdae 1.04 | Roseburia intestinalis 1.01 | Streptococcus salivarius 1.01

ClC1=C(Cl)C2(Cl)C(CBr)CC1(Cl)C2(Cl)Cl (centres undefined)
inactive: Coprococcus comes 0.994 | Escherichia coli ED1a 0.956 | Escherichia coli IAI1 0.986 | Eubacterium rectale 1.01 | [1] 0.969 | Lactobacillus gasseri 0.858 | Lactobacillus paracasei 1.03 | Odoribacter splanchnicus 1.01 | [2] 0.973 | Parabacteroides merdae 0.973 | Roseburia intestinalis 0.993 | Streptococcus salivarius 1.03

ClC1=C(Cl)C2(Cl)C3C(Cl)C=CC3C1(Cl)C2(Cl)Cl (centres undefined)
inactive: Coprococcus comes 0.989 | Escherichia coli ED1a 1.02 | Escherichia coli IAI1 1 | Eubacterium rectale 1.09 | [1] 1.12 | Lactobacillus gasseri 0.856 | Lactobacillus paracasei 0.967 | Odoribacter splanchnicus 0.964 | [2] 0.842 | Parabacteroides merdae 1.02 | Roseburia intestinalis 0.918 | Streptococcus salivarius 0.928
